Test results reported in PubChem BioAssay (NCI).
This is part of a sample that, as a whole, favours compounds with a hit. Of some 83,000 tested, about 20% had one in any assay.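 How to read the values: 0–100, growth inhibition (40 = 60% inhibited); 0, no net growth; -100 to 0, cell death (-40 = 40% of starting cells died; -100 = all dead).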 Unmarked numbers belong to inactive results. Activity calls are given as the source filed them.

System: OVCAR-4 ovarian
Assay: NCI-60 one-dose screen, 48 h (100 = growth as untreated, 0 = no growth, -100 = all killed)
Conditions: 10 µM unless noted
Method: Growth inhibition of the OVCAR-4 human tumor cell line is measured as a screen for anti-cancer activity. Cells are grown in 96 well plates and exposed to the test compound for 48 hours. Compounds are tested at a single concentration, which is 10^-5 M for most compounds. The reported endpoint is percent growth (GI% or GIPRCNT), where numbers from 0 - 100% represent growth inhibition, and numbers from -100% - 0 represent cell death. For example, a value of 40 represents 60% growth inhibition. A value of 0 means no net growth occurred over the course of the experiment. A value of -40 indicates 40% of cells at the beginning of the experiment died by the end of the experiment. A value of -100 means all cells are dead at the end of the experiment.
NCI-60 Human Tumor Cell Lines Screen was performed using the standard one-dose NCI protocol, which is described in more detail at https://dtp.cancer.gov/discovery_development/nci-60/default.htm.
Compounds with GIPRCNT values below 10 were considered active. Activity score was based on GIPRCNT using the following formula: […]
Score is 0 for GIPRCNT values of 100 or above, 50 for GIPRCNT values of 0, and 100 for GIPRCNT values of -100.

| Compound | growth |
| --- | --- |
| COc1ccc(/C(Cl)=N/N=C(\Cl)c2cc(OC)c(OC)c(OC)c2)cc1OC(C)=O | 99.4% |
| COc1cc(/C=C/C(=O)c2ccc(Oc3ncnc4ccccc34)cc2)cc(OC)c1OC | 73.6% |
| Cc1cc2c(cc1C)N(C(=O)CCl)CCN2C(=O)CCl | -72% (active) |
| Nc1ncnc2c1c(-c1ccc(Oc3ccccc3)cc1)nn2C[C@H]1SSC[C@H]1O | 25.6% |
| NC(=S)NNC1CCCCC1 | 91.1% |
| c1ccc(CNCCN(CCNCc2ccccn2)Cc2ccc3ccccc3c2)nc1 | 0.169% (active) |
| O=C(NCCNc1nccc(-c2c(-c3cccc(O)c3)nc3sccn23)n1)c1cc(N2CCOCC2)cc(C(F)(F)F)c1 | 133% |
| CCCCOc1nc2ccc(Cl)cc2cc1/C=C/C(=O)/C=C/c1ccc(Cl)cc1 | 91.5% |
| COC1OCC(OS(=O)(=O)c2ccc(C)cc2)C(OC(=O)c2ccccc2)C1OC(=O)c1ccccc1 (stereo not given) | 57% |
| C#C[C@H](O)/C=C/CCCCCCC#C[C@H](O)CC[C@@H](O)C#CCCCCCC/C=C/[C@@H](O)C#C | 101% |
| CCn1c(C)nc([N+](=O)[O-])c1Sc1nc(N)nc2nc[nH]c12 | 47.4% |
| COc1cc2c(cc1OCCCCC(=O)Nc1ccc(-c3nc4ccccc4s3)cc1)N=C[C@@H]1CCCN1C2=O | -11.9% (active) |
| C=C1C(=O)O[C@H]2[C@H]1CC/C(C(=O)NCCOCCOCC(=O)Nc1ccc(OC)c(C(N)=O)c1O)=C\CC[C@@]1(C)O[C@@H]21 | 101% |
| CNCCCOc1c(Br)cc(CCNC(=O)/C(Cc2ccc(OC)c(Br)c2)=N/O)cc1Br | 27.9% |
| CS(=O)(=O)OCC(COS(C)(=O)=O)C(c1ccccc1)c1ccccc1 | 106% |
| OCc1cnccc1NC12CC3CC(CC(C3)C1)C2 | 101% |
| COc1ccc(-c2ccc(NC(=O)Nc3cccc(C(F)(F)F)c3)c(C)n2)cc1 | 42.9% |
| CCCCC(=O)Nc1nc2ccc(SCCC)cc2s1 | 81.1% |
| CC(CN(C)C)CN1c2ccccc2CCc2ccccc21 (stereo not given) | 78.7% |
| O=c1c2ccccc2sc2c(NCCN3CCOCC3)nc3ccccc3c12 | 65.6% |

| Compound | growth |
| --- | --- |
| O=C(Nc1ccc(-n2cc(-c3ccncc3)c(-c3ccc(O)c(Cl)c3)n2)cc1)Nc1cc(C(F)(F)F)cc(C(F)(F)F)c1 | 82.2% |
| O=C(Nc1ccc(-n2ccc3c(NC(=O)c4ccccc4)ncnc32)cc1)c1ccc(Cl)c(C(F)(F)F)c1 | 17.1% |
| O=C(Nc1cccc([N+](=O)[O-])c1)c1ccc2ccccc2c1O | 44.5% |
| O=S(=O)(Nc1cccc2cc(OS(=O)(=O)c3ccccc3)ccc12)c1ccccc1 | 71.3% |
| O=C(Nc1ccc(-n2cc(-c3ccncc3)c(-c3ccc(O)c(Cl)c3)n2)cc1)Nc1cccc(Cl)c1Cl | 78.7% |
| O=[N+]([O-])c1cccc(C(c2ccccc2)c2ccccc2)c1 | 98.2% |
| CCOC(=O)C1=C(N)Oc2cc(OC)ccc2C1c1ccc(F)c(F)c1 (stereo not given) | 69.4% |
| N#CC1=C(N)Oc2c(ccc3ccccc23)C1c1cc(=O)oc2ccc(Cl)cc12 (stereo not given) | 65.8% |
| Cc1nc(N)nc(SCc2ccccc2)c1Br | 86.2% |
| Cc1ncc(CO)c(C(=O)O)c1O | 103% |
| FC(F)(F)c1cn(CCN2CCOCC2)c2ncnc(Cl)c12 | 82.4% |
| CC[C@H]1[C@@H]2C=C[C@@H]3[C@H]4C/C=C\C(=O)NCCC[C@@H]5NC(=O)/C(=C(O)/C=C/[C@@H]4C[C@@H]3[C@H]2C[C@H]1C)C5=O | -31.5% (active) |
| CN(C)c1ccc(/C=c2\s/c(=C\C(=O)C(C)(C)C)[nH]c2=O)cc1 | 85.3% |
| COc1cc([C@@H]2c3cc4c(cc3C(OC3O[C@@H]5COC(C)O[C@H]5[C@H](O)[C@H]3O)C3COC(=O)[C@@H]32)OCO4)cc(OC)c1O (stereo not given in full) | 88.3% |
| CCOC(=O)n1cnc2c(Cl)ncnc21 | 107% |
| O=C(O)c1cccc2oc(-c3ccccc3O)nc12 | 20.8% |
| NS(=O)(=O)c1ccc(-n2nc(-c3ccc(Cl)cc3)ccc2=O)cc1 | 100% |
| C#C[C@@]1(O)[C@@H](CO)O[C@@H](n2cc(C(F)(F)F)c3c(N)ncnc32)[C@@H]1O | 15.8% |
| CCCCn1c(-c2cccc(OC)c2)nc2cc(OC)c(OC)cc2c1=O | 108% |
| c1coc(CSc2ncnc3nc[nH]c23)c1 | 99% |
